The nature of experiment [1]: Nuclear factor erythroid 2-related factor 2/antioxidant responsive element (Nrf2/ARE) small molecule agonists: qHTS cell viability counter screen in human keratinocytes (AID 1919968; active = well fitted curve in the direction sought with a large enough effect in the repeat runs; an effect the other way counts as inactive or inconclusive; note: nearly all actives have a fitted effect of over 55% in size). Summed up:
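In human HaCaT keratinocytes stably expressing an ARE-driven luciferase, compound exposure lasted 23 h at 37 C under 5% CO2. Viable cells are quantified with a protease-based fluorogenic reagent (CellTiter-Fluor) read 1 h after addition.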

Experiment [2] in a line: Nuclear factor erythroid 2-related factor 2/antioxidant responsive element (Nrf2/ARE) small molecule agonists: luciferase reporter gene qHTS assay in human keratinocytes (AID 1919969; note: nearly all actives have a fitted effect of over 35% in size; note: potency is the fitted concentration of half-maximal effect). (Reporter assays use an easily measured gene product as a stand-in for the process of interest.)
For experiment [3], the target named is Gonadotropin-releasing hormone receptor (Homo sapiens) (UniProt P30968). Description: Human gonadotropin-releasing hormone receptor (GnRHR) small molecule agonists, calcium flux assay in GnRHR-HEK293 cells (AID 1920063). Note: nearly all actives have a fitted effect of over 35% in size. Summed up: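 Intracellular calcium rise is the read-out: engineered human GnRHR HEK293 cells, dye-loaded, are exposed to DMSO-dissolved compounds and fluorescence at Ex/Em 480/540 is tracked for 3 min.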
Sequence of Gonadotropin-releasing hormone receptor (Homo sapiens) (P30968 whole entry, looked up): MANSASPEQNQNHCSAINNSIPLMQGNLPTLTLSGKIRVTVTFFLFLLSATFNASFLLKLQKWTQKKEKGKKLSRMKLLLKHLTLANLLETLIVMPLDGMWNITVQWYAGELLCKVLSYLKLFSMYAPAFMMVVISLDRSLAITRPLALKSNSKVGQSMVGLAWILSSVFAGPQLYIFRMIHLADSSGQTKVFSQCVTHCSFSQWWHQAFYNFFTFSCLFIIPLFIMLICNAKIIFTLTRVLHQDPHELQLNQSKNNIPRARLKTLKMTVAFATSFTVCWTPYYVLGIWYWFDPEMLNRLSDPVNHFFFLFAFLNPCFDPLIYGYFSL

The target in experiment [4] is KiSS-1 receptor (Homo sapiens) (UniProt Q969F8). Kind of experiment: Human kisspeptin (KISS1R) small molecule agonists, calcium flux assay in KISS1R-HEK293 cells (AID 1920064; active = well fitted curve in the direction sought with a large enough effect in the repeat runs; an effect the other way counts as inactive or inconclusive). The method in brief: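 Concentration-response testing used 15 concentrations in triplicate on human KISS1R-expressing HEK293 cells. Calcium-dependent fluorescence (Ex/Em 480/540) was followed kinetically for 3 min after compound transfer.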
Sequence of KiSS-1 receptor (Homo sapiens) (Q969F8 whole entry, looked up): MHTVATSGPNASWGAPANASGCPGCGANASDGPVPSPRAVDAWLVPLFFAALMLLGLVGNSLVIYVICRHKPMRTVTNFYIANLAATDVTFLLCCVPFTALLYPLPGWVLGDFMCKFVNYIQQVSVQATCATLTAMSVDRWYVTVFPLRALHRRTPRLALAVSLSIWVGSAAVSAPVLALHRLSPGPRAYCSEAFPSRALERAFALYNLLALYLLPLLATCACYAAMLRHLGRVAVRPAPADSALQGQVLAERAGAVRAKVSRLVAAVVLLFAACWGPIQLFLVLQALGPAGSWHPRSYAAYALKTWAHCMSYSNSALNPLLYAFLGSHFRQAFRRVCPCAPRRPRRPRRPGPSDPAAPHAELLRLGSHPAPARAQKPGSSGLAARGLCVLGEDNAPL
On the technique in general: Calcium flux is commonly read through the fluorescence of an indicator in the cells.

Experiment [5] can be described thus: G protein-coupled receptor (GPCR) small molecule agonists, calcium flux assay: HEK293 wild type cell line counter screen (AID 1920065). The method in brief: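 Fluorescence intensity signals activation. After overnight (18 h) culture and a 1 h calcium dye load at 37 C, compounds are added by pin tool and the plate read at 480/540 nm for 3 min in 1 s steps.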
Experiment [6] can be described thus: p53 small molecule agonists, cell-based qHTS assay with human liver microsomes (AID 1963577). The method in brief: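 p53RE-bla reporter cells were pre-incubated 5 h at 37 C, then treated with compounds plus human liver microsomes (0.5 mg/mL final) and NADPH (0.5 mg/mL final) for 16 h at 37 C. Beta-lactamase activity was read by LiveBLAzer fluorescence after 2 h at room temperature.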

Experiment [7] in a line: p53 small molecule agonists, cell-based qHTS assay with rat liver microsomes (AID 1963578). Summed up: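 p53RE-bla cells were exposed to compounds together with rat liver microsomes (0.5 mg/mL final) and NADPH (0.5 mg/mL final) for 16 h at 37 C, then read by LiveBLAzer beta-lactamase fluorescence after 2 h at room temperature.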
Experiment [8] can be described thus: p53 small molecule agonists, cell-based qHTS assay with human liver microsomes: qHTS cell viability counter screen (AID 1963579). Note: nearly all actives have a fitted effect of over 45% in size. Summed up: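 p53RE-bla cells (4,000/well) were pre-incubated 5 h at 37 C, then given compounds in DMSO plus human liver microsomes (0.5 mg/mL final) and NADPH (0.5 mg/mL final) for 16 h at 37 C. Viability was read by CellTiter-Glo luminescence.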

Experiment [9] in a line: p53 small molecule agonists, cell-based qHTS assay with rat liver microsomes: qHTS cell viability counter screen (AID 1963580). Note: nearly all actives have a fitted effect of over 45% in size. The method in brief: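 After the beta-lactamase ratio was read, CellTiter-Glo was added to the same wells and luminescence measured at 30 min; cells had been treated 16 h at 37 C with compounds, rat liver microsomes and NADPH (0.5 mg/mL final each).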
A general note: qHTS replaces the single test concentration by a dilution series.

Experiment [10] in a line: p53 small molecule agonists, cell-based qHTS assay: qHTS cell viability counter screen (AID 1963581). Note: nearly all actives have a fitted effect of over 45% in size. Summed up: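 Luminescence from CellTiter-Glo, reflecting ATP content, serves as the cytotoxicity measure; it is taken after the 2 h reporter substrate step in HCT-116 p53RE-bla cells dosed for 16 h at 37 C.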
Experiment [11] is described as follows: p53 small molecule agonists, cell-based qHTS assay (AID 1963582; active = well fitted activation curve with a large enough effect in the signal ratio in the repeat runs, not every such curve was filed as active; the % refers to the signal ratio). Summed up: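 After plating, p53RE-bla cells sat 5 h in the incubator; compounds or DMSO vehicle were pinned in; a 16 h incubation at 37 C followed; FRET substrate was added and, 2 h later at RT, fluorescence was measured.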
Experiment [12] deals with 5-hydroxytryptamine receptor 2A (Homo sapiens) (UniProt P28223). Kind of experiment: 5-hydroxytryptamine receptor 2A (HTR2A) small molecule antagonists, cell-based qHTS assay (AID 1963586). Note: nearly all actives have a fitted effect of over 45% in size. Summed up: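 CHO cells stably expressing human HTR2A were plated for 18 h at 37 C, then loaded with calcium dye for 1 h. Compounds were preincubated 5 min at room temperature before DOI (4 nM solution) was added. Kinetic fluorescence was read for 3 min.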
Sequence of 5-hydroxytryptamine receptor 2A (Homo sapiens) (P28223 whole entry, looked up): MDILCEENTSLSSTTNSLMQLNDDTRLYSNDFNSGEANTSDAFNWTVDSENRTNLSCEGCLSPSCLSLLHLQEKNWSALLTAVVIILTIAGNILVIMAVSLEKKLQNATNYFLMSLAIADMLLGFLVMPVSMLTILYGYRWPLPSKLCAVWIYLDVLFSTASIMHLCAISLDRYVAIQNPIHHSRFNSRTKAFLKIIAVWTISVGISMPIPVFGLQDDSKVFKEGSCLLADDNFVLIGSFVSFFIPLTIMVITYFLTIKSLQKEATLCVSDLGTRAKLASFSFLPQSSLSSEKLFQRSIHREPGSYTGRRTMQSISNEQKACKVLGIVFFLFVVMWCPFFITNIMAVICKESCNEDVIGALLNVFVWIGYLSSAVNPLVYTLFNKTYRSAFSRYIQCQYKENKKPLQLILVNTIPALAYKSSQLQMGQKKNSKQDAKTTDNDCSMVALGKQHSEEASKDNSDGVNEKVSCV

Experiment [13] shares this target. Description: 5-hydroxytryptamine receptor 2A (HTR2A) small molecule agonists, cell-based qHTS assay (AID 1963587). Note: nearly all actives have a fitted effect of over 30% in size. Summed up: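 CHO cells stably expressing human HTR2A, plated 18 h, loaded with calcium dye 1 h at 37 C. Agonist mode: compounds added and intracellular calcium fluorescence recorded kinetically for 2 min at 1 sec intervals.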
For experiment [14], the target named is Muscarinic acetylcholine receptor M1 (Homo sapiens) (UniProt P11229). Description: Cholinergic receptor muscarinic 1 (CHRM1) small molecule antagonists, cell-based qHTS assay (AID 1963588). Note: nearly all actives have a fitted effect of over 40% in size. Summed up: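 Compounds were tested at 15 concentrations in three independent runs. Dye-loaded CHRM1-CHO cells were exposed 5 min at room temperature before stimulation by acetylcholine added at 50nM. Intracellular calcium was read kinetically on FDSS for 3 min.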
Sequence of Muscarinic acetylcholine receptor M1 (Homo sapiens) (P11229 whole entry, looked up): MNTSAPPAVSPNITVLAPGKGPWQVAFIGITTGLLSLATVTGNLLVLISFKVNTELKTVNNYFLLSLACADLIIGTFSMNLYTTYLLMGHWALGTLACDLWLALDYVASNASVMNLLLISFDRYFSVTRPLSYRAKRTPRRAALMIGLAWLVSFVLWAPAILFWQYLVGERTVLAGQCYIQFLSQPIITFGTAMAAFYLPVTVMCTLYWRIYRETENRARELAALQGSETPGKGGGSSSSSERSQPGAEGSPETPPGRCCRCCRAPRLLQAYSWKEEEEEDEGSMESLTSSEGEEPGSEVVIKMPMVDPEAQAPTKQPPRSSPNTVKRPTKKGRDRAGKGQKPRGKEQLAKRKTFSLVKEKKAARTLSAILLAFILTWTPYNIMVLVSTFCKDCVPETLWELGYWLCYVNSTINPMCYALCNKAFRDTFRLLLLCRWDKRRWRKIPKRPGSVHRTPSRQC

The nature of experiment [15]: cAMP Responsive Elements (CRE) small molecule agonists, cell-based qHTS assay (AID 1963590). The method in brief: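 Compound exposure lasted 3 h at 37 C/5% CO2 in CRE-bla HEK 293T cells grown in assay medium with 10% dialyzed FBS and 25 mM HEPES. Reporter signal came from LiveBLAzer B/G FRET substrate, 2 h, room temperature.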
A short description of experiment [16]: cAMP Responsive Elements (CRE) small molecule antagonists, cell-based qHTS assay (AID 1963591; active = well fitted inhibition curve with a large enough effect in the signal ratio in the repeat runs, not every such curve was filed as active; the % refers to the signal ratio). Summed up:
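Stimulation used NKH477 at a final 0.25 uM for 3 h in compound-treated CRE-bla HEK293T cells, seeded 18 h beforehand. Reporter activity was measured with LiveBLAzer B/G FRET substrate after 2 h at room temperature.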

The target of experiment [17] is Beta-2 adrenergic receptor (Homo sapiens) (UniProt P07550). Kind of experiment: Adrenergic beta2 receptor (ADRB2) small molecule antagonists, cell-based qHTS assay (AID 1963592). Note: series mostly up to about 92 µM; nearly all actives have a fitted effect of over 50% in size. The method in brief:
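Assay format: CHO-ADRB2 cells, 18-20hr seeding at 37C/5% CO2, then compound plus 1nM isoproterenol agonist mix for 0.5hr RT. Homogeneous time-resolved fluorescence cAMP detection after 1hr, expressed as 665/615 nm ratio.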

For experiment [18], the target named is D(2) dopamine receptor (Homo sapiens) (UniProt P14416). Kind of experiment: Dopamine D2 receptor (DRD2) small molecule agonists, cell-based qHTS assay (AID 1963594). Note: nearly all actives have a fitted effect of over 35% in size. The method in brief: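 HEK293 cells stably expressing human DRD2, pre-treated with PDE inhibitor Ro20-1724 (0.1 mM final) and compound 10 min at room temperature, then stimulated with NKH477 (200nM […]) for 30 min. cAMP read by HTRF (665/620 nm).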
Sequence of D(2) dopamine receptor (Homo sapiens) (P14416 whole entry, looked up): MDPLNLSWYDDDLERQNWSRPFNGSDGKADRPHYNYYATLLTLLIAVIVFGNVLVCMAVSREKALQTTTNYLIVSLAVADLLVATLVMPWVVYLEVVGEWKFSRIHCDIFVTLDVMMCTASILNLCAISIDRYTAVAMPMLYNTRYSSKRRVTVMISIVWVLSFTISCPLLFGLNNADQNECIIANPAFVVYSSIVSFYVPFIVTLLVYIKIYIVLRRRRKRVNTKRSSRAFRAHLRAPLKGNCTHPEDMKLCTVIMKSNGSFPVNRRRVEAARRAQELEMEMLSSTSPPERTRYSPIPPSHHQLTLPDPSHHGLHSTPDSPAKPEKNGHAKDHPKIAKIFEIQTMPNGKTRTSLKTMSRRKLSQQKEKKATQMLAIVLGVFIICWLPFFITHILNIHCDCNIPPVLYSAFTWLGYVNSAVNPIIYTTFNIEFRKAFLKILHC

For experiment [19] the target is unchanged. Kind of experiment: Dopamine D2 receptor (DRD2) small molecule antagonists, cell-based qHTS assay (AID 1963595; active = well fitted inhibition curve with a large enough effect in the signal ratio in the repeat runs, with a control signal flat; the % refers to the signal ratio). The method in brief: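 HTRF cAMP read-out at 665 and 620 nm emission (340 nm excitation). Antagonist mode: compounds were tested against 12 nM quinpirole in DRD2-HEK293 cells, with 200 nM NKH477 raising cAMP and 0.1 mM Ro20-1724 blocking its breakdown.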

The target in experiment [20] is Muscarinic acetylcholine receptor M1 (Homo sapiens) (UniProt P11229). Kind of experiment: Cholinergic receptor muscarinic 1 (CHRM1) small molecule agonists, cell-based qHTS assay (AID 1963589). Note: nearly all actives have a fitted effect of over 35% in size. Summed up:
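Fluorescent calcium dye reports M1 activation in stably transfected CHO cells. Compounds, 15 concentrations, added after 1 h dye loading at 37 C; kinetic reading at 1 sec intervals.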

Results filed as inconclusive are left out. Some structures have more than one record in an assay (separate samples or runs), and their calls can disagree. The source made the active and inactive calls. Unless noted, calls come from the whole dose curve.

The text below walks through data of PubChem BioAssay (Tox21).

Sequence of Beta-2 adrenergic receptor (Homo sapiens) (P07550 whole entry, looked up): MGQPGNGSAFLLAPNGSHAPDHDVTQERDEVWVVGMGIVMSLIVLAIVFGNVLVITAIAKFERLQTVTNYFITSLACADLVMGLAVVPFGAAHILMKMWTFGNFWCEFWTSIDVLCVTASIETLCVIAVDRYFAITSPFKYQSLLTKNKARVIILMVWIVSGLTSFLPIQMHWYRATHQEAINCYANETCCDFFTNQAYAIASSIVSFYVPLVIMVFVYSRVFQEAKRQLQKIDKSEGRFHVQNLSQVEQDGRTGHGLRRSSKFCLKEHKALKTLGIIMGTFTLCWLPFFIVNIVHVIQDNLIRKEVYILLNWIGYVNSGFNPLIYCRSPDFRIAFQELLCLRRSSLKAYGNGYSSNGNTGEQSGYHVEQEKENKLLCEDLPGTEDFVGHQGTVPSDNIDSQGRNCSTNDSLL

Take `COc1ccc2c3c1O[C@H]1[C@@H](O)C=C[C@H]4[C@@H](C2)N(C)CC[C@@]341`: the Potency result in experiment [1], in experiment [3], in experiment [4], in experiment [5], in [6] and in [7] was “inactive” each time. The Potency result in [8], in experiment [9], in [10], in experiment [11], in experiment [12] and in [13] was “inactive” throughout. Moreover, the Potency result in experiment [14], in experiment [15], in [16], in experiment [17] and in experiment [18] was “inactive” in each case. Also, the Potency in experiment [2] is 23.9 µM (active) and inactive.

On to `Sc1ccccc1Cl`, for which the Potency entry in experiment [1], in experiment [2], in experiment [3], in [4], in experiment [5] and in [6] was “inactive” in each case. Further, the Potency result in experiment [7], in experiment [8], in [9], in experiment [10], in experiment [11] and in experiment [12] was “inactive” each time. The Potency result in [13], in experiment [14], in experiment [15], in [16], in experiment [17] and in experiment [18] was “inactive” each time. For the same molecule, the Potency result in experiment [19] is “inactive”.

Take `CN(N=O)C(N)=O`: the Potency result in [1], in experiment [2], in [3], in experiment [4], in experiment [5] and in experiment [6] was “inactive” each time. Also, the Potency result in experiment [7], in [8], in [9], in [10], in experiment [11] and in experiment [13] was “inactive” in each case. In addition, the Potency entry in experiment [20], in experiment [15], in [16], in [17] and in experiment [18] was “inactive” each time.

`C=CCOC(N)=O`: the Potency entry in experiment [1], in [2], in experiment [3], in experiment [4], in experiment [5] and in experiment [6] was “inactive” each time. Further, the Potency result in experiment [7], in [8], in [9], in experiment [10], in [11] and in experiment [13] was “inactive” throughout. Also, the Potency entry in [14], in [20], in [15], in experiment [16], in [17] and in experiment [18] was “inactive” in each case. In experiment [19], the Potency result was “inactive”.

As for `O=[N+]([O-])CCO`, the Potency result in experiment [1], in [2], in experiment [3], in [4], in [5] and in experiment [6] was “inactive” in each case. Moreover, the Potency result in [7], in experiment [8], in experiment [9], in experiment [10], in [11] and in experiment [12] was “inactive” each time. The Potency result in experiment [20], in experiment [15], in [16], in experiment [17], in experiment [18] and in experiment [19] was “inactive” throughout.

Regarding `Nc1nc(N)nc(Cl)n1`, the Potency result in experiment [1], in [2], in experiment [3], in experiment [4], in experiment [5] and in experiment [6] was “inactive” each time. For the same molecule, the Potency result in [7], in experiment [8], in experiment [9], in experiment [10], in experiment [11] and in experiment [13] was “inactive” in each case. Also, the Potency result in experiment [14], in [15], in experiment [16], in experiment [17], in [18] and in experiment [19] was “inactive” throughout.

Regarding `COCC(=O)N(c1c(C)cccc1C)N1CCOC1=O`, the Potency entry in experiment [1], in [2], in experiment [3], in experiment [4], in experiment [5] and in experiment [6] was “inactive” each time. Further, the Potency result in experiment [7], in experiment [8], in experiment [9], in experiment [10], in experiment [11] and in experiment [12] was “inactive” throughout. Besides, the Potency entry in [13], in experiment [20], in experiment [15], in experiment [16], in experiment [17] and in [18] was “inactive” each time. Moreover, the Potency result in [19] is “inactive”.

Take `C=CCc1cc(OC)c2c(c1)OCO2`: the Potency entry in experiment [1], in experiment [2], in experiment [3], in [4], in experiment [5] and in [6] was “inactive” in each case. Further, the Potency result in experiment [7], in [8], in experiment [9], in experiment [10], in experiment [11] and in experiment [13] was “inactive” in each case. The Potency result in experiment [14], in experiment [20], in [15], in experiment [16], in [17] and in [18] was “inactive” in each case. In addition, the Potency result in experiment [19] is “inactive”.
